PfHsp90 yeast 2 = growth inhibition of yeast expressing Plasmodium Hsp90 | S. cerevisiae expressing PfHsp90, BacTiter-Glo ATP, 48 h; yeast lacking PDR1 and PDR3 efflux regulators | inhibition, % at 9.4 µM | actives 0.32% (n = 310,000);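 active = every replicate shows inhibition above about 80%, whatever the replicate mean, limit read from the data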;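 note: 0% = DMSO neutral controls and 100% = 20 µM radicicol positive controls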
tim10-1 inh = inhibits growth of tim10-1 mutant yeast; inhibition, % at 20 µM; actives 2.2% (n = 330,000); S. cerevisiae tim10-1 ts strain growth, BacTiter-Glo, 24 h;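 active = inhibition of at least 40%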;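 note: mutant grown at 25 °C; 0% = DMSO wells with yeast and 100% = wells holding no yeast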
tim23-1 inh = growth inhibitors of tim23-1 mutant yeast; S. cerevisiae tim23-1 growth, BacTiter-Glo luminescence, 24 h; inhibition, % at 20 µM; actives 1.3% (n = 330,000); AID 463212;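 active = growth inhibition of the mutant yeast at or above 50%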;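 note: temperature-sensitive mutant grown at 25 °C; plate controls were DMSO-treated mutant yeast for no effect and medium wells lacking yeast for full effect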
TIM10 inh = growth inhibitors of TIM10 yeast strain | S. cerevisiae TIM10 strain growth, BacTiter-Glo luminescence, 24 h | inhibition, % at 10 µM | actives 1.4% (n = 330,000) | AID 463195;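 active = inhibition of 40% or more at the single tested concentration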;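 note: wild-type TIM10 isogenic control strain grown at permissive 25 °C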
NALP3 yeast inh = NALP3 inhibition in yeast; Yeast reconstituted NLRP3/ASC/caspase-1, beta-gal luminescence, 24 h; actives 0.39% (n = 330,000); inhibition, % at 10 µM;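 active = inhibition of 50% or more; inactive = inhibition below 50%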;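 note: plate controls were induced DMSO wells for no effect and uninduced yeast grown without galactose for full effect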
tim10-1 confirm = tim10-1 yeast growth inhibition, confirmed | shares compounds with tim10-1 inh | S. cerevisiae tim10-1 ts strain growth, BacTiter-Glo, 24 h | inhibition, % at 20 µM | actives 56% (n = 7,400) | AID 463213;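 active = inhibition of yeast growth at or above a set limit in either of two repeat tests at 20 µM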;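 note: tim10-1 mutant grown at permissive 25 °C to find synthetic lethal compounds; 0% = DMSO yeast wells and 100% = medium wells without yeast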
Numbers without * were called inactive. Sampled rows, rich in hits. Any-hit rate of the full collection: about 3.7%.

For CC1CCCCN1C(=O)c1cccc(NC2=C(Cl)C(=O)N(Cc3ccccc3)C2=O)c1 (stereo not given) the results were tim10-1 inh 51*, tim23-1 inh 49, TIM10 inh 35, NALP3 yeast inh 31 and tim10-1 confirm 35*.
For Cc1nn(Cc2ccc([N+](=O)[O-])cc2)c(=O)n1-c1ccccc1Cl the results were PfHsp90 yeast 2 6, tim10-1 inh 16, tim23-1 inh 6, TIM10 inh -9 and NALP3 yeast inh 17.
Screening COc1ccc(OC)c(C2=NS(=O)(=O)N(C)C(C(=O)NCc3ccco3)=C2)c1 returned PfHsp90 yeast 2 15, tim10-1 inh 16, tim23-1 inh 9, TIM10 inh -9 and NALP3 yeast inh -11.
`CCc1nc(SCc2ccccc2C)n[nH]1` gave PfHsp90 yeast 2 1, tim10-1 inh -1, tim23-1 inh 3, TIM10 inh -4 and NALP3 yeast inh 5.
Screening CCCC1=Nc2cc(C(=O)N3CCC(C(=O)OCC)CC3)ccc2Sc2ccccc21 returned PfHsp90 yeast 2 5, tim10-1 inh 41*, tim23-1 inh 22, TIM10 inh -1, NALP3 yeast inh 9 and tim10-1 confirm -12.
COc1cccc(C(=O)OCC(=O)Nc2cc(C)on2)c1OC was read as PfHsp90 yeast 2 -4, tim10-1 inh 9, tim23-1 inh 14, TIM10 inh 0 and NALP3 yeast inh 19.
COc1cc(Cl)ccc1OCc1cc(C(=O)N2CCN(C)CC2)no1 was read as PfHsp90 yeast 2 8, tim10-1 inh -11, tim23-1 inh -4, TIM10 inh 8 and NALP3 yeast inh 3.
Screening CC1CN(Cc2ccccc2)c2nc3c(c(=O)n(C)c(=O)n3C)n2C1 (stereo not given) returned PfHsp90 yeast 2 -14, tim10-1 inh -2, tim23-1 inh 15, TIM10 inh -8 and NALP3 yeast inh 13.
`CC(=O)Nc1nnc(-c2ccc3c(c2)CCCC3)o1` gave PfHsp90 yeast 2 10, tim10-1 inh 9, tim23-1 inh 9, TIM10 inh 0 and NALP3 yeast inh 12.
CC(C)=NOC(=O)c1ccc(-c2ccccc2)cc1 was read as PfHsp90 yeast 2 -23, tim10-1 inh 54*, tim23-1 inh 42, TIM10 inh 39, NALP3 yeast inh 38 and tim10-1 confirm 42*.
`O=[N+]([O-])c1c(NCCCO)cc(Sc2nc3ccccc3s2)c2nonc12` gave tim10-1 inh 85*, tim23-1 inh 30, TIM10 inh 11, NALP3 yeast inh 18 and tim10-1 confirm 85*.
For Brc1ccc(-c2cn3c(n2)CCc2ccc4cccnc4c2-3)cc1 the results were PfHsp90 yeast 2 13, tim10-1 inh 46*, tim23-1 inh 45, TIM10 inh 38, NALP3 yeast inh 11 and tim10-1 confirm 32*.
COc1ccc(N2CCN(C(=O)CSc3nnc4n3C(C)(C)Cc3ccccc3-4)CC2)cc1 was read as PfHsp90 yeast 2 3, tim10-1 inh 46*, tim23-1 inh 38, TIM10 inh 17, NALP3 yeast inh -3 and tim10-1 confirm 25.
Screening O=C(N/N=C/c1cccc(F)c1)c1ccc(Cl)cc1 returned PfHsp90 yeast 2 -8, tim10-1 inh -25, tim23-1 inh 3, TIM10 inh -2 and NALP3 yeast inh 29.
For CCC(Sc1nc(-c2ccccc2)c(C#N)c(=O)[nH]1)C(=O)Nc1nnc(C)s1 (stereo not given) the results were PfHsp90 yeast 2 13, tim10-1 inh 6, tim23-1 inh 17, TIM10 inh -11 and NALP3 yeast inh 9.
Screening O=C1NCCc2c1[nH]c1ccccc21 returned PfHsp90 yeast 2 17, tim10-1 inh 4, tim23-1 inh 6, TIM10 inh -2 and NALP3 yeast inh 5.
Screening CNCc1ccccc1Sc1cccc2ccccc12 returned PfHsp90 yeast 2 8, tim10-1 inh 41*, tim23-1 inh 21, TIM10 inh 35, NALP3 yeast inh 6 and tim10-1 confirm 18.
`N/C(=N\OC(=O)c1cccc(Br)c1)c1ccncc1` gave PfHsp90 yeast 2 10, tim10-1 inh 41*, tim23-1 inh 12, TIM10 inh 11, NALP3 yeast inh -36 and tim10-1 confirm 35*.
Screening Cc1ccc(C(=O)N2CCC3(CC2)Oc2ccc(F)cc2C(=O)C32CC(c3cccnc3)=NO2)s1 (stereo not given) returned PfHsp90 yeast 2 -14, tim10-1 inh 42*, tim23-1 inh -2, TIM10 inh -8, NALP3 yeast inh 12 and tim10-1 confirm 25.
CCOC(=O)c1ccc(-c2ccc3c(c2)CCC3)nc1C was read as PfHsp90 yeast 2 8, tim10-1 inh 17, tim23-1 inh 15, TIM10 inh 13 and NALP3 yeast inh 22.
Screening O=C(N/N=C1/CC2CCC1C2)c1cc2ccccc2cc1O (stereo not given) returned PfHsp90 yeast 2 6, tim10-1 inh 6, tim23-1 inh 38, TIM10 inh 14 and NALP3 yeast inh -17.
Screening Cc1ccc(SC2=C(Sc3ccc(C)cc3)C(=O)c3ccccc3C2=O)cc1 returned PfHsp90 yeast 2 -9, tim10-1 inh 43*, tim23-1 inh 33, TIM10 inh 24, NALP3 yeast inh 33 and tim10-1 confirm 24.
Cc1ccc(C(=O)c2cc([N+](=O)[O-])ccc2N2CCCCC2)c(C)c1 was read as PfHsp90 yeast 2 -87, tim10-1 inh 30, tim23-1 inh 35, TIM10 inh 19 and NALP3 yeast inh 5.
Cc1[nH]n(-c2ccc([N+](=O)[O-])cc2)c(=O)c1C=NCCN1CCN(C(=O)c2cccc(F)c2)CC1 was read as PfHsp90 yeast 2 84*, tim10-1 inh 42*, tim23-1 inh 38, TIM10 inh 23, NALP3 yeast inh 28 and tim10-1 confirm 48*.
`COc1ccccc1N1CCN(C2CCCN(C(=O)CCn3cncn3)C2)CC1` (stereo not given) gave PfHsp90 yeast 2 -3, tim10-1 inh -19, tim23-1 inh -5, TIM10 inh -6 and NALP3 yeast inh 23.
Screening Nc1nc(C(=O)N2CCOCC2)nn1S(=O)(=O)c1ccc(Cl)cc1 returned PfHsp90 yeast 2 -4, tim10-1 inh 10, tim23-1 inh 7, TIM10 inh -2 and NALP3 yeast inh 5.
Screening Cc1cccc(CNc2ncnc3ccc(-c4ccccc4Cl)cc23)c1 returned PfHsp90 yeast 2 -7, tim10-1 inh 12, tim23-1 inh 22, TIM10 inh 0 and NALP3 yeast inh 11.
Cc1cc(NC(=O)COC(=O)c2ccc(OC(F)(F)F)cc2)no1 was read as PfHsp90 yeast 2 14, tim10-1 inh 8, tim23-1 inh 14, TIM10 inh -2 and NALP3 yeast inh 22.
`CCN(CC)C(=O)c1c2c(nc3ccccc13)-c1ccccc1CC2` gave PfHsp90 yeast 2 32, tim10-1 inh 42*, tim23-1 inh 33, TIM10 inh 37, NALP3 yeast inh -12 and tim10-1 confirm 17.
Screening Cc1cccc(C2=NN(c3ccccc3)[C@@H](C(=O)N3CCOC3=O)[C@@H]2c2ccccc2)c1 returned PfHsp90 yeast 2 -22, tim10-1 inh 18, tim23-1 inh 34 and TIM10 inh 2.

High-throughput results as filed in PubChem.
